Each structure is given as a SMILES string. This is part of a sample that, as a whole, favours compounds with a hit. Of some 83,000 tested, about 20% had one in any assay.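 Negative percent growth values reflect cell death: -40 means 40% of the cells present at the start died, and -100 means all died.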 Unmarked numbers belong to inactive results. Calls of active or inactive are those of the source. Rule for the calls: active = growth percent below 10; inactive = the rest.

The subject of this assay is CAKI-1 renal. Nature of the assay: NCI-60 one-dose screen, 48 h (100 = growth as untreated, 0 = no growth, -100 = all killed). The note with it: 10 µM unless noted.
For `O=C(CCl)Oc1ccc([N+](=O)[O-])cc1`, the growth was 124%. Consider `Clc1cccc(Cl)c1CSc1nc2ccccc2n2cccc12`, for which the growth is 70.5%. In the case of `Cc1cccnc1NC1OC(=O)c2ccccc21` (stereo unspecified), the growth was 99.5%. In the case of `COc1cc(OC)c(NC(=O)C(Sc2nc(C)cc(C)c2C#N)c2ccccc2)cc1Cl` (stereo unspecified) it was 94.6%; in that of `COc1ccc(/C=N/NC(=O)COCC(=O)N/N=C/c2ccc(OC)cc2)cc1`, 98.8%. For `CC(C)c1ccccc1NC(=O)N1CCC(C(C)C)CC1`, the growth is 92.3%. On to `FC(F)(F)c1cc(NC2=NCCN=C(Nc3cc(C(F)(F)F)cc(C(F)(F)F)c3)SS2)cc(C(F)(F)F)c1`, for which the growth is 48.1%. `CC(CCC#N)(CCC#N)C(=O)c1ccccc1`: the growth was 112%.

Consider `CCCCCCCCNC(=O)C(C)C`, for which the growth was 99.1%. Regarding `CCCCCCCCCCCCCCCCCC(=O)NCCNC(=O)CCCCCCCCCCCCCCCCC`, the growth was 83.3%. Consider `CCCNS(=O)(=O)c1ccc(Cl)cc1`, for which the growth is 93.8%.

Consider `S=c1nc(-c2ccccn2)c(-c2ccccn2)n[nH]1`, for which the growth is 110%. For `CCOc1ccc(C(=O)NCC(C)C)cc1`, the growth was 101%. The value for `O=C(O)c1cccc(-n2ncc(Cl)c(Cl)c2=O)c1` was 98.6%; that for `Cn1/c(=N\N=C\c2ccccc2OCCO)sc2ccccc21` was 88.9%; that for `Clc1ccc(-c2noc(/C=C\c3ccccc3)n2)cc1` was 96.1%. On to `CC(=O)NCNC(C)=O`, for which the growth was 102%.

Turning to `CCOC(=O)c1ccc(C(C)(C)C)cc1`, the growth is 101%. In the case of `Cc1ccc(NC(=O)c2ccccc2Cl)cc1`, the growth is 107%. Consider `C=CCC(OC(C)=O)c1ccc(OC)c(OC)c1` (stereo unspecified), for which the growth is 92.3%. For the molecule `Oc1ccc(N=Cc2ccc(OCc3ccccc3)cc2)cc1`, the growth is 98.1%. The value for `COc1nc(Nc2cccc(C(F)(F)F)c2)nc(OC)n1` was 103%; that for `C=C1SC(=Nc2c(C)cccc2C)N(c2nc(Cl)nc(Cl)n2)C12CCCCC2` was 96.6%.

In the case of `O=C(CCl)Nc1ccccc1SCc1cc(Cl)cc2c1OCOC2`, the growth was 35%. In the case of `Cc1c(-c2ccc(C3CCCCC3)cc2)nc2ccc(F)cc2c1C(=O)O` it was -2.23% (active); in that of `C[n+]1cc2cc3c(cc2c2ccccc21)OCO3`, 102%.

In the case of `CCCC(=O)CC(=O)c1ccccc1`, the growth was 107%. Take `CC(C)(CC(=O)O)CC(=O)O`: the growth was 97.7%. In the case of `CCOC(=O)C(C#N)=C1CCN(C)CC1`, the growth was 92.4%.

In the case of `O=C1NC(=O)C(c2ccccc2)O1` (stereo unspecified), the growth is 98%. The value for `C#CCSc1nnnn1-c1ccccc1` was 78.5%.

Source of the values: PubChem BioAssay (NCI).
